# From PubChem BioAssay AID2570 (National Center for Advancing Translational Sciences (NCATS), 2010)
# “And” between values parts separate entries of the source, which are not always exact repeats. Identical values can stand only once. Inconclusive results are not listed. The source made the active and inactive calls. Calls follow the shape of the dose curve; as a rule, active = well fitted curve in the direction sought with a large enough effect; inconclusive = small, poorly fitted or top-dose-only effect, or another doubt; inactive = no such curve, though single readings can be large or run the other way.
# Target: Vasopressin V1b receptor (Homo sapiens) (UniProt P47901)
# Sequence (P47901 whole entry, looked up): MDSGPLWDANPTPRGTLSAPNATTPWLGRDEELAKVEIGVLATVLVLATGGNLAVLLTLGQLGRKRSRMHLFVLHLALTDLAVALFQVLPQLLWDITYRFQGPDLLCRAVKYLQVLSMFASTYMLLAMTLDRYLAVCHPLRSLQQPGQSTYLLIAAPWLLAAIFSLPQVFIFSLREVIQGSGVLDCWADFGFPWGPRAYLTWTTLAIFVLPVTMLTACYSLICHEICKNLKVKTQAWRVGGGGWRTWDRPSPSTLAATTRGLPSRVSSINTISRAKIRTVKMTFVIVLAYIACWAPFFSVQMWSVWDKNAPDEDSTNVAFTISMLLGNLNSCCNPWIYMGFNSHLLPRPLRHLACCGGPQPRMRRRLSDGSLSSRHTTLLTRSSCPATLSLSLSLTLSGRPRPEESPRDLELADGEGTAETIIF
# Experiment: Counterscreen Concentration-Response Assay for Antagonists of the Neuropeptide S Receptor: Vasopressin Receptor Calcium Signal Transduction
# Conditions: CHO-AVPR1B, vasopressin-stimulated calcium fluorescence, FDSS
# Excerpt: NIH Chemical Genomics Center [NCGC] NIH Molecular Libraries Probe Production centers Network [MLPCN] MLPCN Grant: X01-DA026210-01 Assay Submitter (PI): Heilig, Markus Alexander NCGC Assay Overview: Neuropeptide S receptor (NPSR), previously known as GPR154, is a recently de-orphanized G protein coupled receptor. Its endogenous ligand is the 20 amino acids peptide Neuropeptide S (NPS). […] NPS and its receptor are found in various tissues. Specifically they are highly expressed in brain areas that have been implicated in modulation of arousal, stress and anxiety. Central administration of NPS in mice produces an unusual profile of activity by inducing wakefulness and arousal, while at the same time suppressing anxiety. Therefore, NPSR may represent a novel drug target for the treatment of sleep and anxiety disorders. To identify NPSR antagonists, we developed a cell-based assay with transfected NPS receptor. NPS can stimulate the production of cAMP as well as release intracellular calcium in Chinese hamster ovary cells stably expressing NPS receptor. This change in intracellular calcium can be detected using a calcium indicator dye on a calcium imaging plate reader system (FDSS). To validate the specific action of compounds on the NPS receptor, a counterscreen was developed that tests compounds' antagonism of AVPR1B vasopressin receptor stimulation by vasopressin. […] shares 27% identity with the NPS receptor.
# NCGC Assay Protocol Summary: A Chinese hamster ovary (CHO) cell line stably expressing human vasopressin receptor (AVPR1B) was maintained in F-12 Kaighn's media (Invitrogen, Carlsbad, CA, 21127) supplemented with 10 % FBS, 100 units/ml penicillin, 100 ug/ml streptomycin and 250 ug/ml geneticin at 37C, 5% CO2 in a humidified atmosphere. Before the assay, aliquots of cells were frozen and stored at -135C. The assay was performed on a FDSS-7000 kinetic plate reader in 1536-well format. The maximums of kinetic fluorescence responses were converted into text files using the instrument's software data export utility. Data for antagonist response were normalized to the controls for basal activity (DMSO only) and 100% inhibition (no signal). AC50 values were determined from concentration-response data modeled with the standard Hill equation. CHO-V1B 1536-well FDSS assay protocol: (1) Frozen CHO-V1B cells were thaw, washed once with fresh media and resuspended in F-12 Kaighn's media supplemented with 10 % FBS, 100 units/ml penicillin and 100 ug/ml streptomycin. Cells were plated at 3 ul/well (1200 cells) to black, clear-bottom, tissue-culture treated 1536-well plates, and then cultured at 37C, 5 % CO2 for 16 to 30 hours. (2) Add 3 ul of calcium dye (from High Performance PBX Calcium Assay Kit, BD Biosciences). The calcium dye was prepared according to the manufactory's instruction. (3) Incubation at 37C, 5 % CO2 for 60 min. (4) Add 23 nl/well of compound in DMSO solution. The final titration for each compound was between 0.6 nM and 46 uM. (5) Load plates to FDSS-7000. The following steps were performed on FDSS-7000. (6) Record fluorescent background (Ex 480 nm, Em 520-560 nm) for 10 s. (7) Add 2 ul of stimulation reagent (1X HBSS buffer, 0.1% BSA, 60 nM vasopressin). Record antagonist response (Ex 480 nm, Em 520-560 nm) for 180 s. Keywords: MLSMR, MLPCN, NIH Roadmap, qHTS, NCGC, NPS, Neuropeptide S Antagonists
row,Compound,max response
1,COc1cccc(C2c3c(ncn(-c4ccc5c(c4)OCO5)c3=N)Oc3ccc4ccccc4c32)c1 (stereo not given),-20.7% (inactive)
2,N=c1c2c(ccn1Cc1ccccc1)Oc1ccc3ccccc3c1C2c1ccccc1 (stereo not given),18.5% (inactive)
3,COc1cccc(C2c3c(ncn(-c4ccccc4SC)c3=N)Oc3ccc4ccccc4c32)c1 (stereo not given),14.8% (inactive)
4,COc1cccc(C2c3c(ncn(CCN4CCOCC4)c3=N)Oc3ccc4ccccc4c32)c1 (stereo not given),-2.37% (inactive)
5,COc1cccc(C2c3c(ncn(-c4ccc(F)cc4)c3=N)Oc3ccc4ccccc4c32)c1 (stereo not given),-36.5% (inactive)
6,COc1ccc(C2c3c(ncn(CCCc4ccccc4)c3=N)Oc3ccc4ccccc4c32)cc1OC (stereo not given),11.1% (inactive)
7,COc1ccc(C2c3c(nc(Cc4ccccc4)[nH]c3=O)Oc3ccc4ccccc4c32)cc1OC (stereo not given),14.7% (inactive)
8,CCC(C)(CCN1CCOCC1)N(Cc1cc2ccccc2n(C)c1=O)C(=O)C1CCCCC1 (stereo not given),-9.76% (inactive)
9,COc1cccc(C2c3c(ncn(-c4cccc(F)c4)c3=N)Oc3ccc4ccccc4c32)c1 (stereo not given),-14.9% (inactive)
10,Cc1c(P(=S)(c2ccccc2)c2ccccc2)c2ccccc2n1C/C=C/c1ccccc1,0.93% (inactive)
11,Cc1c(P(=S)(c2ccccc2)c2ccccc2)[n+]2ccccc2n1CCCc1ccccc1,-9.72% (inactive)
12,COc1cccc(C2c3c(ncn(-c4ccccn4)c3=N)Oc3ccc4ccccc4c32)c1 (stereo not given),29.6% (inactive)
13,Cc1c(P(=S)(c2ccccc2)c2ccccc2)c2ccccc2n1C(=O)Cc1ccccc1,5.72% (inactive)
14,COc1cccc(C2c3c(ncn(-c4ccccc4Br)c3=N)Oc3ccc4ccccc4c32)c1 (stereo not given),18.9% (inactive)
15,COc1cccc(C2c3c(ncn(-c4ccncc4)c3=N)Oc3ccc4ccccc4c32)c1 (stereo not given),23.2% (inactive)
16,COc1ccc(C2c3c(n(Cc4ccccc4)cnc3=N)Oc3ccc4ccccc4c32)cc1OC (stereo not given),-20.3% (inactive)
17,COc1cccc(C2c3c(ncn(-c4cccc(C#N)c4)c3=N)Oc3ccc4ccccc4c32)c1 (stereo not given),-10.9% (inactive)
18,CC(C)(C)OC(=O)Nc1ncnc2c1C(c1ccccc1)c1c(ccc3ccccc13)O2 (stereo not given),14.3% (inactive)
19,O=C(c1ccccc1)N(C(=O)c1ccccc1)c1ncnc2c1C(c1ccccc1)c1c(ccc3ccccc13)O2 (stereo not given),12.9% (inactive)
20,O=C1OC(c2ccccc2)(c2ccccc2)N2CCN(C(=O)NCc3ccc(F)cc3)CC12 (stereo not given),22.2% (inactive) and 17.7% (inactive)

row,Compound,max response
1,COc1cccc(C2c3c(ncn(-c4ccccc4C#N)c3=N)Oc3ccc4ccccc4c32)c1 (stereo not given),2.63% (inactive)
2,COc1cccc(C2c3c(ncn(-c4ccc(NC(C)=O)cc4)c3=N)Oc3ccc4ccccc4c32)c1 (stereo not given),-34.2% (inactive)
3,COc1cccc(C2c3c(ncn(-c4ccc(C(C)(C)C)cc4)c3=N)Oc3ccc4ccccc4c32)c1 (stereo not given),17.5% (inactive)
4,COc1cccc(C2c3c(ncn(-c4cccnc4)c3=N)Oc3ccc4ccccc4c32)c1 (stereo not given),-4.29% (inactive)
5,Nc1ncnc2c1C(c1ccccc1)c1c(ccc3ccccc13)O2 (stereo not given),4.27% (inactive)
6,COc1ccc(C2c3c(n(CCCc4ccccc4)cnc3=N)Oc3ccc4ccccc4c32)cc1OC (stereo not given),-23.2% (inactive)
7,CCOC(=O)CCCC(=O)Nc1ncnc2c1C(c1ccccc1)c1c(ccc3ccccc13)O2 (stereo not given),-39.8% (inactive)
8,COc1ccc2c(c1)Oc1ncn(CCN3CCOCC3)c(=N)c1C2c1ccc(OC)c(OC)c1 (stereo not given),-21.2% (inactive)
9,COc1ccc(C2c3c(ncn(CCc4ccccc4)c3=N)Oc3ccc4ccccc4c32)cc1OC (stereo not given),7.55% (inactive)
10,COc1ccc(C2c3c(ncn(CCN4CCOCC4)c3=N)Oc3ccc4ccccc4c32)cc1 (stereo not given),-23.1% (inactive)
11,COc1ccc(C2c3ccccc3Oc3ncn(CCN4CCOCC4)c(=N)c32)cc1OC (stereo not given),20.8% (inactive)
12,COc1ccc(C2c3c(n(CCc4ccccc4)cnc3=N)Oc3ccc4ccccc4c32)cc1OC (stereo not given),-53.4% (inactive)
13,N#CC1=C(NC=NCc2ccccc2)Oc2ccc3ccccc3c2C1c1ccccc1 (stereo not given),-19% (inactive)
14,COc1cccc(C2c3c(ncn(-c4cccc(C)c4)c3=N)Oc3ccc4ccccc4c32)c1 (stereo not given),-55.3% (inactive)
15,COc1ccc(-n2cnc3c(c2=N)C(c2cccc(OC)c2)c2c(ccc4ccccc24)O3)cc1 (stereo not given),-14.1% (inactive)
16,N=c1c2c(ccn1CCCCc1ccccc1)Oc1ccc3ccccc3c1C2c1ccccc1 (stereo not given),19.5% (inactive)
17,COc1ccc(C2c3c(N)nc(Cc4ccccc4)nc3Oc3ccc4ccccc4c32)cc1OC (stereo not given),-15.7% (inactive)
18,COc1cccc(C2c3c(ncn(-c4ccc(C#N)cc4)c3=N)Oc3ccc4ccccc4c32)c1 (stereo not given),-46.5% (inactive)
19,CCOC(=O)c1ccc(-n2cnc3c(c2=N)C(c2cccc(OC)c2)c2c(ccc4ccccc24)O3)cc1 (stereo not given),17.2% (inactive)
20,COc1cccc(C2c3c(ncn(-c4ccc(-c5ccccc5)cc4)c3=N)Oc3ccc4ccccc4c32)c1 (stereo not given),-10.6% (inactive)
